Experimental data published in PubChem BioAssay (EPA / NIEHS).
“And” between values parts separate entries of the source, which are not always exact repeats. Equal values may be shown once. Records with an inconclusive call do not appear. Some structures have more than one record in an assay (separate samples or runs), and their calls can disagree. The source made the active and inactive calls. How the source made its calls, unless noted: active means hit-call score of the fitted dose curve at least 0.9, where 1 is the maximum; inconclusive means response in the unintended direction; inactive means score below 0.9.

Key:
[1] = read-out: sulfotransferase (SULT2A), SULT2A1 (gene 6822); test: CLD_SULT2A_48hr: CellzDirect (CLD) Gene Expression Assay for sulfotransferase (SULT2A) at 48 hours (AID 2283710);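 further: hits raise SULT2A1 transcript above the 0.2% DMSO vehicle baseline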
In short: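 SULT2A1 transcript measured by qNPA chemiluminescence in human primary hepatocyte cultures after 48 h, with fresh dosing solutions on two consecutive days; gain-of-signal fitting against 0.2% DMSO vehicle; cytotoxicity annotated from phase-contrast morphology.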

[2] = read-out: HMG-CoA synthase (HMGCS2), HMGCS2 (gene 3158); test: CLD_HMGCS2_48hr: CellzDirect (CLD) Gene Expression Assay for HMG-CoA synthase (HMGCS2) at 48 hours (AID 2283711)
In short: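 mRNA induction read by qNPA chemiluminescence, 48 h after dosing. Cultured primary human liver cells (two donor preparations) received fresh compound daily over two days against 0.2% DMSO vehicle; morphology-based cytotoxicity noted alongside.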

[3] = Tanguay_ZF_120hpf_ActivityScore_legacy: (Legacy) Oregon State University Tanguay Lab 120 Hour Post-fertilization zebrafish Assay Score for Activity (AID 2283742);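 on AC50: dechorionated Tropical 5D wild-type zebrafish embryos held singly per well; static exposure from 6 hpf until 120 hpf at 28 °C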
In short: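 In this whole-embryo screen, dechorionated zebrafish were exposed from 6 hpf until 120 hpf at 28C under a 0.64% DMSO vehicle. Developmental malformations and death were recorded by brightfield microscopy as binary endpoints.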

[4] = CEETOX_H295R_MTT_cell_viability: Viability Assessment in the CeeTox HT-H295R MTT Assay (AID 2283718; active means hit-call score of the fitted dose curve at least 0.9, where 1 is the maximum; inactive means score below 0.9;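 on AC50: curve fitted both ways so AC50 may mark viability loss or gain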)
In short: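 H295R cells prestimulated 48 h with 10 uM forskolin, then exposed 48 h to test chemical (0.1% DMSO final). Viability by MTT (0.5 mg/ml, 4 h, 37 C), absorbance 570/650 nm; percent change versus DMSO, bidirectional fit.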

[5] = STM_H9_OrnithineISnorm_perc: Stemina devTOX quickPredict H9 human embryonic stem cell (hESC)-based Assay for Ornithine (ORN) Metabolite Biomarker, Normalized (AID 2283712; active means hit-call score of the fitted dose curve at least 0.9, where 1 is the maximum; inactive means score below 0.9;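 further: ornithine released into spent medium during last day measured by mass spectrometry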)
In short: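 Ornithine secreted by H9 hESCs after 72h compound treatment (daily media/compound renewal) was quantified in final-day media by UPLC-HRMS. Values are isotope-standard-normalized, expressed relative to 0.1% DMSO, fitted in positive direction.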

[6] = STM_H9_CystineISnorm_perc: Stemina devTOX quickPredict H9 human embryonic stem cell (hESC)-based Assay for Cystine (CYSS) Metabolite Biomarker, Normalized (AID 2283713; active means hit-call score of the fitted dose curve at least 0.9, where 1 is the maximum; inactive means score below 0.9)
In short: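 Cells are held undifferentiated and treated for 72h, receiving fresh medium with compound every 24h. Cystine secreted during the final day is quantified by UPLC-HRMS against a labeled spike-in, then expressed relative to the DMSO vehicle median.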

[7] = STM_H9_OrnCyssISnorm_ratio: Stemina devTOX quickPredict H9 human embryonic stem cell (hESC)-based Assay for Ornithine (ORN):Cystine (CYSS) Ratio (AID 2283714)
In short: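 H9 hESC, 72h, q24h re-dose; last-day media → acetonitrile deproteinization → UPLC-HRMS. ORN:CYSS ratio from isotope-normalized EIC areas, vs 0.1% DMSO; MTX references on each plate.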

O=C(O)c1nc(Cl)ccc1Cl
outcome [1]: inactive
outcome [2]: inactive
outcome [3]: inactive

C=CCC1=C(C)C(OC(=O)C2C(C=C(C)C)C2(C)C)CC1=O (configuration not stated)
outcome [1]: inactive
outcome [2]: inactive
AC50 [4]: 9.99 µM (active)
outcome [3]: inactive

CCCCC(CC)COC(=O)c1ccccc1C(=O)OCC(CC)CCCC (configuration not stated)
outcome [1]: inactive
outcome [5]: inactive
AC50 [6]: 30 µM (active)
AC50 [7]: 30.9 µM (active)
outcome [4]: inactive
outcome [3]: inactive

COC(=O)c1ccccc1C(=O)OC
outcome [1]: inactive
outcome [2]: inactive
outcome [5]: inactive
outcome [6]: inactive
outcome [7]: inactive
outcome [4]: inactive
outcome [3]: inactive

COP(N)(=O)SC (configuration not stated)
outcome [1]: inactive
outcome [2]: inactive
outcome [3]: inactive

C=CC1(C)OC(=O)N(c2cc(Cl)cc(Cl)c2)C1=O (configuration not stated)
outcome [1]: inactive
outcome [5]: inactive
outcome [6]: inactive
outcome [7]: inactive
outcome [4]: inactive
outcome [3]: inactive

CO/C=C(/C(=O)OC)c1ccccc1Oc1cc(Oc2ccccc2C#N)ncn1
outcome [5]: inactive
outcome [6]: inactive
outcome [7]: inactive
AC50 [3]: 9.41 µM (active) and 2.03 µM (active)
outcome [3]: inactive

O=C(Nc1ccccc1)Nc1ccnc(Cl)c1
outcome [1]: inactive
AC50 [3]: 38.6 µM (active)

CNC(=O)ON=CC(C)(C)SC
AC50 [3]: 0.00317 µM (active)

N#Cc1cc(Br)c(O)c(Br)c1
outcome [1]: inactive
AC50 [3]: 23.8 µM (active)

COP(=S)(OC)Oc1nc(Cl)c(Cl)cc1Cl
outcome [4]: inactive
outcome [3]: inactive

CN(C)C(=S)SSC(=S)N(C)C
AC50 [5]: 17.7 µM (active)
AC50 [6]: 14.5 µM (active)
AC50 [7]: 16.2 µM (active)
AC50 [3]: 9.8 µM (active)

Oc1ccccc1-c1ccccc1
outcome [1]: inactive
outcome [4]: inactive
AC50 [3]: 45.8 µM (active)

O=C(O)COc1nc(Cl)c(Cl)cc1Cl
outcome [2]: inactive
outcome [3]: inactive

Fc1ccc(Oc2ccnc3cc(Cl)cc(Cl)c23)cc1
outcome [1]: inactive
outcome [3]: inactive
